# ELG1 DNA repair = qHTS screen for small molecules that inhibit ELG1-dependent DNA repair in human embryonic kidney (HEK293T) cells expressing luciferase-tagged ELG1. HEK293T ELG1-luciferase reporter, luminescence, 16 h; DNA damage induced by 5-fluorouridine. Potency, µM (series often up to 46.1 µM), without a hit: top-dose activity change, negative = inhibition, usual class: inhibitors. actives 2.3% (n = 330,000); also: potency is read from the fitted curve at half-maximal effect; nearly all actives have a fitted effect of over 55% in size
#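 HEK293T cells expressing luciferase-tagged ELG1 (2,000/well) received 5-Fluorouridine plus compound or DMSO for 16 hr at 37 °C. Luciferase was read by ONE-Glo luminescence after 30 min at room temperature.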
# DT40 TDP1 no CPT = qHTS for Inhibitors of human tyrosyl-DNA phosphodiesterase 1 (TDP1): qHTS in cells in absence of CPT; DT40 Tdp1-/- hTDP1 cells, no CPT, ATP luminescence, 48 h; AID 686978, 2013; actives 15% (n = 420,000); Potency, µM (doses to about 46.2 µM), for the others: at the top dose activity change, negative = growth inhibition, most hits filed as inhibitors; also: potency is read from the fitted curve at half-maximal effect; nearly all actives have a fitted effect of over 55% in size
#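 Seeded 400 DT40-hTDP1 cells/well (vehicle DMSO, no 20 nM CPT); pinned compounds; ≥48 hr at 37 °C; CellTiter-Glo luminescence as viability measure.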
# VP16 counter = VP16 counterscreen qHTS for inhibitors of ROR gamma transcriptional activity | Drosophila S2 Gal4-VP16 UAS-luciferase, luminescence, 20 h | Potency, µM (top dose mostly 53.6 µM), for inactives: top-dose activity, negative = inhibition, most hits filed as inhibitors | actives 3.5% (n = 310,000) | AID 2546, 2010;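 also: Gal4-VP16 expression switched on by copper sulfate through the metallothionein promoter; potency is read from the fitted curve at half-maximal effect; nearly all actives have a fitted effect of over 50% in size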
# IL-1B inflam inh = qHTS for Inhibitors of Inflammasome Signaling: IL-1-beta AlphaLISA Primary Screen; THP-1 LPS/ATP IL-1B secretion, AlphaLISA, 16 h; stronger effect = lower value; activity change, % at 57.5 µM; actives 4.7% (n = 360,000); in the data active = activity change below about -50%; inconclusive = mostly about -30% to -49%
#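 Secreted IL-1B measured by AlphaLISA bead assay after 16 h compound exposure of THP-1 cells; compounds (final up to 57.5 uM) added 1 h before LPS (250 ng/mL) and ATP (1.25 mM) stimulation; lower signal means less secretion.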
# RORg inh = qHTS for inhibitors of ROR gamma transcriptional activity. Nuclear receptor ROR-gamma (Mus musculus), P51450. Drosophila S2 Gal4-RORgamma UAS-luciferase reporter, 20 h. Potency, µM (highest dose often 53.6 µM), for the others: top-dose activity change, negative = inhibition, actives largely listed as inhibitors. actives 5.4% (n = 310,000); also: potency is read from the fitted curve at half-maximal effect; nearly all actives have a fitted effect of over 60% in size
# Target sequence (P51450 whole entry, looked up, the tested form may be a part): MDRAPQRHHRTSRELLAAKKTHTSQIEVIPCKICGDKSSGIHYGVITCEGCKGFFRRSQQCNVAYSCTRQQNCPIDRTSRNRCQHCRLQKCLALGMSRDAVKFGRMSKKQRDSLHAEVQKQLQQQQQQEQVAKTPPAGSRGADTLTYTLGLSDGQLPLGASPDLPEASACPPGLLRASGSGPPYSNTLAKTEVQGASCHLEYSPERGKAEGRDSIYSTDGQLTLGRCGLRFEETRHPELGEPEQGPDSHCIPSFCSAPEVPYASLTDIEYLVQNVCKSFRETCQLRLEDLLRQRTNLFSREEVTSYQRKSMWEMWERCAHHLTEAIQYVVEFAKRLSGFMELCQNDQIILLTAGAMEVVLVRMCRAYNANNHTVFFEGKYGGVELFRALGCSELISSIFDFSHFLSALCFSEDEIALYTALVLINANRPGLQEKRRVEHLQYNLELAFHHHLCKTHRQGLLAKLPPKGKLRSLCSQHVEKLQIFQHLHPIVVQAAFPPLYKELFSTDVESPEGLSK
#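 Drosophila Schneider cells stably carrying a metallothionein-driven Gal4 DBD–ROR gamma fusion and a UAS-Photinus luciferase reporter were exposed to compound for 1 hr, then induced with copper sulfate (700 uM final) for 20 hr at ambient temperature before luminescence reading.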
# DT40 TDP1 CPT = qHTS for Inhibitors of human tyrosyl-DNA phosphodiesterase 1 (TDP1): qHTS in cells in presence of CPT. Potency, µM (top dose mostly 46.2 µM), for inactives: at the top dose activity change, negative = growth inhibition, usual class: inhibitors. chicken DT40 Tdp1-/-;hTDP1 cells + 20 nM CPT, ATP luminescence, 48 h. AID 686979, 2013. actives 12% (n = 420,000); also: potency is read from the fitted curve at half-maximal effect; nearly all actives have a fitted effect of over 55% in size
#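 Chicken DT40 Tdp1-/- cells stably complemented with human TDP1 were seeded at 400 cells/well in medium containing 20 nM camptothecin, exposed to pin-transferred compounds, and grown at 37 °C for at least 48 hr. Viability was read as ATP luminescence.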
# Starred values were filed as active, the others as inactive; ? = inconclusive; nt = no result shown; [ ] = remark or other dose. This is a sample that favours compounds with a hit; in the whole collection about 21% have one here. Unless noted, calls follow the shape of the dose curve; as a rule, active = well fitted curve in the direction sought with a large enough effect; inconclusive = small, poorly fitted or top-dose-only effect, or another doubt; inactive = no such curve, though single readings can be large; an effect the other way counts as inactive or inconclusive. % is scaled to controls: 0 for no effect and ±100 for the full control effect.
SMILES,ELG1 DNA repair,DT40 TDP1 no CPT,VP16 counter,IL-1B inflam inh,RORg inh,DT40 TDP1 CPT
COC(=O)c1ccc(/C=C/c2c(-c3ccc(OC)cc3)oc3ccccc23)cc1,-2%,18µM*,-18%,-6,32%,18µM*
COc1cccc(C(=O)NC2CC3CCCC(C2)N3CC(=O)Nc2ccccc2C(F)(F)F)c1 (stereo not drawn),?,16µM*,-17%,-16,130%,?
Cc1ccc(C(=O)CSc2nnc3c4ccccc4nc(C(C)(C)C)n23)cc1,16µM*,12µM*,-16%,-13,-8%[10 µM],?
CCOC1=C2CN(S(=O)(=O)c3ccccc3)[C@H](c3ccccc3)C[C@H]2n2c(=O)n(-c3ccccc3)c(=O)n2C1,nt,4%,nt,-2,nt,3%
Cc1ccc(C#CC[N+](C)(C)CC#Cc2ccccc2)cc1,?,1.8µM*,-15%,-77*,-6%,2.1µM*
C=CC[C@@H]1C=C[C@H](O/N=C(\C)CCN2CCc3nc(-c4ccccc4)c(-c4ccccc4)cc3C2)[C@H](CO)O1,nt,nt,-6%[10 µM],nt,-7%[10 µM],nt
N#CC(c1nc2ccccc2nc1N1CCCC1)S(=O)(=O)c1ccccc1 (stereo not drawn),?,-24%,-1%,12,17%,-1%
C[C@H](CO)N1C[C@H](C)[C@@H](CN(C)Cc2ccc(-c3ccccc3)cc2)Oc2c(NS(=O)(=O)c3cccs3)cccc2C1=O,-17%,?,nt,?,nt,18µM*
CC1CC(C)CN(C(=O)CN2C(=O)NC3(CCCCCCC3)C2=O)C1 (stereo not drawn),-16%,0%,nt,6,nt,-8%
C(=C\c1ccccc1)/CN1CCN(C(CCc2ccccc2)c2nnnn2C2CCCC2)CC1 (stereo not drawn),nt,?,nt,?,nt,18µM*
Cn1cncc1C#Cc1c(C=O)n(C)c2ccccc12,-28%,-13%,nt,30,nt,?
Cc1cc(=O)oc2cc(OCC(=O)OCC(=O)NCCc3ccccc3)ccc12,-2%,1%,9%,4,-4%,19%
O=C(Cc1ccccc1)Nc1ccc(-c2nnc(-c3ccco3)o2)cc1,15%,-7%,-5%,4,?,-20%
CCN(c1ccc(C)cc1C)S(=O)(=O)c1nnc(NC(=O)c2ccccc2OC)s1,nt,16µM*,nt,nt,nt,?
Oc1ccc(/C=N/N2CCOCC2)c(O)c1O,-3%,4.1µM*,-3%,-19,1%,4.1µM*
CCN1CCN(c2nc(Nc3cccc(OC)c3)nc(N)c2[N+](=O)[O-])CC1,-14%,9.2µM*,0%,-29,-7%,13µM*
COc1ccc(C(=O)Nc2nnc(S(=O)(=O)N3CCCc4ccccc43)s2)cc1,nt,-3%,nt,nt,nt,-2%
CCCCCC(=O)N/N=C/c1ccc([N+](=O)[O-])o1,nt,?,-27%,21,-18%,11µM*
COc1cccc(CN2CC(C(=O)NCC3CCOCC3)CCC2=O)c1 (stereo not drawn),4%,14%,9%,-12,-1%,-5%
COc1cccc(C(=O)Nc2cccc(-c3cn4c(C)csc4n3)c2)c1OC,nt,16µM*,nt,nt,nt,18µM*
COc1ccccc1N1CCN(C(=O)c2ccc(-c3ccccc3)cc2)CC1,9%,13µM*,3%,-14,-9%,?
CCCSc1nc(=S)n(Cc2ccccc2)c(C)c1C(C)=O,?,23µM*,?,-3,14µM*,-20%
CC(C)Nc1ncnc2c1ncn2[C@H]1CN(Cc2ccc3c(c2)OCO3)C[C@@H](CO)O1,nt,-12%,nt,3,nt,-1%
CN(C(=O)COC(=O)c1ccc(S(=O)(=O)N2CCOCC2)cc1)C1CCCCC1,5%,-3%,5%,5,2%,0%
CC(C)c1ccc(NC2CCCN(C(=O)CC3CCCC3)C2)cc1 (stereo not drawn),0%,10µM*,0%,-5,?,21µM*
SMILES,ELG1 DNA repair,DT40 TDP1 no CPT,VP16 counter,IL-1B inflam inh,RORg inh,DT40 TDP1 CPT
COc1cc2c(cc1OC)/C(=C/c1ccc(Cl)cc1)C(=O)OC2,-12%,?,5%,-81*,-1%,?
Cc1cc(C(=O)Nc2ccccc2)c(C)o1,?,?,-13%,3,16%,-23%
Cc1cccc(CN2[C@H](CO)C=CS2(=O)=O)c1,nt,27%,nt,-25,nt,7%
CC(C)(C)C(=O)Nc1ccc(N2CCN(C(=O)c3cccs3)CC2)cc1,nt,-23%,nt,?,nt,-7%
CSc1cccc(NC(=S)N(CCC(C)C)C2CCN(C(C)=O)CC2)c1,-19%,?,8%,-7,?,-8%
CC1=NN(C(N)=S)C(=O)C1N=Nc1c(C)cc(C)cc1C (stereo not drawn),27%,0.58µM*,1.8µM*,12,0.5µM*,0.52µM*
NC(=O)c1ccccc1N/C=C/C(=O)c1ccccc1,?,12%,?,0,38%,8%
CCC(O)CNC(=O)c1cnn(-c2ncc3c(n2)-c2ccc(OC)cc2CC3)c1C1CC1 (stereo not drawn),nt,-24%,nt,nt,nt,-1%
OC(c1ccccc1)c1ncc(-c2ccc(Oc3ccccc3)cc2)[nH]1 (stereo not drawn),nt,18µM*,nt,-4,nt,23µM*
C=C(C)COc1ccc(-c2ncncc2-c2ccc(Br)cc2)c(O)c1,3%,-29%,-24%,-8,-34%,-1%
COc1cccc(NC(=O)N2CCCC2C(=O)NCc2ccc(Cl)cc2)c1 (stereo not drawn),-17%,1%,-8%,4,?,-22%
c1ccc2c(NCC3CCCO3)nc(N3CCOCC3)nc2c1 (stereo not drawn),-16%,1%,-3%,11,3%,-4%
COc1cc(/C=N/NC(=O)COc2c(C)cc([N+](=O)[O-])cc2C)ccc1OC(=O)c1ccccc1,-17%,21µM*,24%,62,24%,13µM*
COc1cc(C(C#N)N2N=C(c3ccccc3)CC2c2ccccc2)ccc1O (stereo not drawn),?,-14%,-93%,0,7.9µM*,?
CCc1ccc(NC(=O)CC2C(=O)N(c3cccc(OC)c3)C(=O)N2C2CCCC2)cc1 (stereo not drawn),nt,?,nt,nt,nt,16µM*
CCc1nc(SCC(=O)NCc2ccccc2)c2c(=O)n(C)c(=O)n(C)c2n1,-6%,?,5%,33,49%,?

# Screening results as filed in PubChem BioAssay.
